Among all 310,000 compounds or so, about 14,000 (4.5%) showed an effect of 50% or more. Effects have a minus sign here. Shown is part of a subset that was picked to be rich in strong results.
molecular target: human ether-à-go-go-related gene (hERG) potassium channel (human, UniProt Q12809); test: primary screen, population patch clamp on CHO cells stably expressing hERG; higher = less effect of the substance
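Further: peak tail current of the secondary pulse compared with the same well before compound.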

Sequence of human ether-à-go-go-related gene (hERG) potassium channel (Q12809 whole entry, looked up): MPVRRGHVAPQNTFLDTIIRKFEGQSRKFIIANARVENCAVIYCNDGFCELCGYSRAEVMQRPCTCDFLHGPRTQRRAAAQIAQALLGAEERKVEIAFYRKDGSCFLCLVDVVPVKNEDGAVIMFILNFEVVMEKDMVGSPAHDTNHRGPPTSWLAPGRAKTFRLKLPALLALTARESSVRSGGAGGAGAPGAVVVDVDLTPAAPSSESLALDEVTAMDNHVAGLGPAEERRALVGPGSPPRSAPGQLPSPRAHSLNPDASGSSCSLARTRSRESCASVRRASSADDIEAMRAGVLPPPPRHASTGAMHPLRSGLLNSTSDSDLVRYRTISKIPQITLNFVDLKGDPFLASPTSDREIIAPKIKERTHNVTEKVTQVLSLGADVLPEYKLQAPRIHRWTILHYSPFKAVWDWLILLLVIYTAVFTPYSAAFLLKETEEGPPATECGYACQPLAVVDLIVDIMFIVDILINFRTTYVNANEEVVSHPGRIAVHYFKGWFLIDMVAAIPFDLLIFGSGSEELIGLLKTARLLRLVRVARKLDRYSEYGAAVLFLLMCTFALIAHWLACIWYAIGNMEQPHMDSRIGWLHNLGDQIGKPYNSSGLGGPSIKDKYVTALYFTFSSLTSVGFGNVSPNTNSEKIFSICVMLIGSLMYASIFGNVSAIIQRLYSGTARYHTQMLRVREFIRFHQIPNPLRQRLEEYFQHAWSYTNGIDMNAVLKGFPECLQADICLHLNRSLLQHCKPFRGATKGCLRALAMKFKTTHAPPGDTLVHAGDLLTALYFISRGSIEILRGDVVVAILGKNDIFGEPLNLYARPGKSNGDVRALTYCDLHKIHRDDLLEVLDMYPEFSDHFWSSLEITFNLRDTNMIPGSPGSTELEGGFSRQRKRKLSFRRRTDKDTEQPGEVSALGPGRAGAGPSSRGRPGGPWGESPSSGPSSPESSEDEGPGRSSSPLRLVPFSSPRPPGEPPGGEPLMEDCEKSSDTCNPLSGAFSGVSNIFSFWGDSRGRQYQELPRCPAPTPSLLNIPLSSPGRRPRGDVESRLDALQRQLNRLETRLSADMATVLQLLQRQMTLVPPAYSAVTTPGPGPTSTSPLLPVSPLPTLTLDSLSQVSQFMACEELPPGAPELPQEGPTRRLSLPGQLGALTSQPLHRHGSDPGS

Row | Compound | hERG current change (%, negative = inhibition) at 10uM
1 | CCc1ccc(N(C(=O)c2csnn2)C(C(=O)NC(C)(C)C)c2cccnc2)cc1 (stereo not shown) | 4.59%
2 | FC(F)(F)c1cccc(N2CCN(C3CC4CCC3C4)CC2)c1 (stereo not shown) | -1.68%
3 | Cc1ccccc1N1CCN(C2CCCN(C(=O)CCC3(C)CC3)C2)CC1 (stereo not shown) | -48.6%
4 | C=CCn1c(=O)c2c(nc3n2CCN3c2cccc(Cl)c2C)n(C)c1=O | -15%
5 | COc1ccc(/C=N/OCC(=O)N2CC3(C)CC2CC(C)(C)C3)cc1OC (stereo not shown) | -3.72%
6 | COc1ccc(NC(=O)CN2CCCCCC2)cc1OC | 3.79%
7 | O=C(NCc1ccco1)C1CCC(N2C(=O)c3ccccc3C2=O)CC1 (stereo not shown) | 1.59%
8 | C/C(N)=C(/C#N)C(=O)CSc1cc(C)c2cc(C)cc(C)c2n1 | 2.54%
9 | CC#C[C@@H](CC)c1ccc2ccn(C)c2c1 | -4.51%
10 | Cc1ccc2[nH]c(SCC(=O)N3CCOCC3)nc2c1C | 8.6%
11 | Br.C1=C(c2cccc3ccccc23)N2CCN=C2S1 | -34.5%
12 | Cc1cccc(C(=O)OCC(=O)c2c(N)n(CC(C)C)c(=O)n(C)c2=O)c1O | -15.2%
13 | Cc1cc(C)nc(SCC(=O)Nc2ncc3c(n2)CC(C)(C)CC3=O)n1 | -13.1%
14 | OCCOCCn1c(C(CO)Nc2nc(-c3cccc(Br)c3)cs2)nc2ccccc21 (stereo not shown) | -12.5%
15 | CCC(=O)Nc1cc(-c2nn(C)c(=O)c3ccccc23)ccc1OC | -11.4%
16 | Cc1ccc(-n2c(SCC(=O)N3CCCC3)nc3c(c2=O)SCC3)cc1 | 5.3%
17 | COc1cccc(O)c1CN1CCCC(C(=O)c2cccc(C(F)(F)F)c2)C1 (stereo not shown) | -57.5%
18 | O=C(Nc1ccccc1N1CCN(C(=O)c2ccc(Cl)cc2)CC1)c1cc2ccccc2o1 | -2.33%
19 | Cc1ccc(-n2cc(C(=O)c3ccccc3O)cn2)cc1 | 19.8%
20 | CSc1ccccc1OCc1cc(C(=O)N2CCSCC2)no1 | 0.366%
21 | CCOc1cccc(OCCNC2CCCC2)c1.O=C(O)C(=O)O | 5.28%
22 | CN1CCN(c2nc(-c3cccnc3)nc3ccccc23)CC1 | -48.5%

Row | Compound | hERG current change (%, negative = inhibition) at 10uM
23 | CN(C)S(=O)(=O)c1ccc(NC(=O)COc2ncnc3sccc23)cc1 | 15.7%
24 | COc1cc(C(C)=O)ccc1OC(=O)c1cc2cccc(OC)c2oc1=O | 2.53%
25 | COc1ccc2[nH]c3c(NCc4ccco4)ncnc3c2c1 | -18.1%
26 | Cc1ccc(C(=O)Nc2nnc(SCC(=O)N3CCCc4ccccc43)s2)cc1 | 7.27%
27 | c1ccc(CSCc2cn3ccsc3n2)cc1 | -4.45%
28 | CCCCNC(=O)c1cc2c(=O)n3cccc(C)c3nc2n(Cc2ccncc2)c1=N | -75.1%
29 | CCn1cnc2c(oc3ccccc32)c1=O | 18.3%
30 | CCCCCCC[n+]1ccc(-c2cc[n+](CCCCCCC)cc2)cc1.[I-] | 9.12%
31 | N#C/C(=C\c1ccccc1)C(=O)NC1CC1 | 11.3%
32 | Cn1c(N2C(=O)CC(Cc3ccccc3)C2=O)nc2ccccc21 (stereo not shown) | -17.6%
33 | Cc1ccc(N2CC(C(=O)N3CCC(C(=O)Nc4cccc(Br)c4)CC3)CC2=O)cc1 (stereo not shown) | -60.1%
34 | Cc1ccc(-c2cc(C(=O)N3CCN(c4ccc(F)cc4)CC3)c3ccccc3n2)o1 | -35.7%
35 | O=c1oc2ccccc2c(N2CCCCC2)c1CN1CCCC1 | -54.4%
36 | O=C(/C=C/c1ccc(Cl)cc1)NCCCn1ccnc1 | -55.8%
37 | Cc1cc(OCc2ccc(C(=O)n3cccn3)o2)ccc1Cl | -0.553%
38 | COc1cccc(OCCNC(=O)c2cccc(OC)c2)c1 | -1.4%
39 | CCC(=O)Nc1ccc(N2CCN(C(=O)c3cccs3)CC2)cc1 | -7.15%
40 | COC(=O)c1cccc(S(=O)(=O)N2CCOCC2)c1 | 6.61%
41 | O=C(c1ccco1)N1CCN(Cc2nc3ccccc3c(=O)n2-c2ccc(F)cc2)CC1 | -18.8%
42 | COc1ccc(COC(=O)C2CCN(C(=O)c3ccc(Cl)cc3)CC2)cc1F | -52.2%
43 | CCCC(=O)c1ccc(N2CCN(C(=O)c3cccs3)CC2)c(F)c1 | -75.1%
44 | Cc1ccc(NC(=O)CCN2CCC(Cc3ccccc3)CC2)cc1 | -75.1%

Row | Compound | hERG current change (%, negative = inhibition) at 10uM
45 | COc1ccc(-n2ncc3c2CC(C)(C)CC3NC(=O)C2=CC(=O)CC(C)(C)O2)cc1 (stereo not shown) | -68.3%
46 | c1ccc(CCn2nnnc2C(c2cccnc2)N2CCN(c3ccccc3)CC2)cc1 (stereo not shown) | -47.6%
47 | O=C(c1ccco1)N1CCN(S(=O)(=O)c2cccc([N+](=O)[O-])c2)CC1 | -20.7%
48 | O=C(CSc1nnc(CNC(=O)c2ccco2)o1)Nc1ccc(F)cc1F | 8.95%
49 | Brc1ccc(-c2noc(-c3ccccn3)n2)o1 | 2.68%
50 | Cc1cc(C(F)(F)F)nn1CC(=O)Nc1ccc2c(c1)OCO2 | -2.91%
51 | CCN1CCN(Cc2cc(Br)ccc2O)CC1 | -22.7%
52 | Cc1ccccc1N1CCN(Cc2nc(Cc3ccccc3F)no2)CC1 | -3.53%
53 | CCn1c(CNC(=O)c2ccc(OC)c(OC)c2)nnc1SCC(=O)c1ccc(OC)cc1 | -0.747%
54 | CCc1cc(C(=O)N2CCN(c3ncc(C(F)(F)F)cc3Cl)CC2)sc1C | -3.1%
55 | C=Cc1ccc(C(=O)N2CCCC(CCC(=O)N3CCN(c4ccccn4)CC3)C2)cc1 (stereo not shown) | -4.57%
56 | CN(C)CCNC(=O)COc1ccc(Cl)cc1Cl | -18.2%
57 | CCN(CC)C(=O)C1CCC(CNS(=O)(=O)c2cccc3cccnc23)CC1 (stereo not shown) | 4.52%
58 | CCOC(=O)C1(CCc2ccccc2)CCN(Cc2cnc(N(C)C)s2)CC1 | -83%
59 | C=CCN(CC=C)C(=S)NC(=O)/C=C/c1ccc(C)cc1 | 8.14%
60 | Cc1cc(C(=O)O)c(S(C)(=O)=O)s1 | -1.18%
61 | COc1cccc(OC)c1C(=O)NC(=S)N1CCCCC1c1cccnc1 (stereo not shown) | -13%
62 | CC(C)c1ccc(NC(=O)CN2C(=O)NC3(CCCC3)C2=O)cc1 | 5.63%
63 | O=C(C1=C[C@H](c2ccc(C(F)(F)F)cc2)C[C@H](OCCCCO)O1)N1CCN(Cc2ccc3c(c2)OCO3)CC1 | -44.1%
64 | Cc1nc(N(C)Cc2ccccc2)c2c(C)c(C)sc2n1 | -14.8%
65 | O=C(NC(=S)Nc1ccc(CN2CCOCC2)cc1)c1ccc([N+](=O)[O-])cc1 | -13%
66 | O=[N+]([O-])c1cccc(-c2c[n+]3c(n2-c2ccccc2)SCC3)c1.[Br-] | -42.3%

Row | Compound | hERG current change (%, negative = inhibition) at 10uM
67 | O=C(N/N=C/c1cccnc1)c1ccccc1OCc1cccc(Br)c1 | -17.1%
68 | COC(=O)/C(=C\Nc1ccc(Cl)cc1Cl)NC(=O)c1ccccc1 | -4.83%
69 | NS(=O)(=O)c1ccc(CCNC(=O)CN2CCN(c3ccc(F)cc3)CC2)cc1 | -18.7%
70 | O=C(CN1CCN(c2ccccc2)CC1)Nc1ccc(OCc2ccccc2)cc1 | 2.44%
71 | CC(=O)c1cc2c(cc1NC(=O)CCc1c(C)nc3ncnn3c1C)OCO2 | -10.1%
72 | CCC(=O)Nc1sc2c(c1C(N)=O)CCC2 | -15.7%
73 | COc1ccc(NC(=O)CC(c2ccc(F)cc2)c2ccc(OC)cc2)cc1 (stereo not shown) | 23%
74 | Cc1cccc(-c2onc3ccc(C4(C)OCCO4)cc23)c1 | -1.6%
75 | Fc1ccc(-c2nnn(Cc3nc4ccccc4s3)n2)cc1 | -11.2%
76 | COc1cc(OC)cc(C(=O)N2CCC(n3c(C)nc4cc(F)ccc43)CC2)c1 | -59%
77 | Cc1cc(/C=C(/C#N)C(=O)Nc2ccc(Cl)cc2)c(C)n1-c1cccnc1 | -67.5%
78 | COc1cc2c3nnc(-c4ccc(F)cc4)c-3cn(Cc3cccc(F)c3)c2cc1OC | 29.7%
79 | Cc1cc(C)nc(/N=C(\N)Nc2ccc(-c3ccccc3)cc2)n1 | -81.6%
80 | O=C(Nc1ccc[n+](CC(=O)c2cccc3ccccc23)c1)c1ccccc1.[Br-] | -58.9%
81 | Cc1ccc(NC(=O)N2CCc3ccccc3C2)cc1C | 15.2%
82 | O=C(Cc1ccccc1)N1CCN(C/C=C/c2ccccc2)CC1 | -19.5%
83 | O=C1OC(c2ccc(Br)cc2)=N/C1=C\N1CCCCC1 | 22%
84 | CC1CCCN(Cc2nc3c(c(=O)n(C)c(=O)n3C)n2Cc2c(F)cccc2Cl)C1 (stereo not shown) | -1.45%
85 | COc1ccc(S(=O)(=O)NCc2ccccn2)cc1NC(=O)c1ccccc1 | 8.45%
86 | CCN(Cc1ccccc1)C(=O)C1CCN(Cc2ccc(SC)cc2)CC1.O=C(O)C(=O)O | -71.8%
87 | CCOc1ccc(CN2CCC(n3nccc3NC(=O)C3CC3)CC2)cc1CO | -57.1%
88 | CCc1cc2c(NCCC(=O)O)nc(C)nc2s1 | 24.2%
